Bioassay records deposited in PubChem BioAssay by National Center for Advancing Translational Sciences (NCATS).
Compounds with a hit are over-represented: about 3.8% of the library has one in this group of screens.
HT1080-NT tox: kills 2HG-producing HT-1080-NT fibrosarcoma cells | hit rate 1.6% among 360,000 | HT-1080-NT fibrosarcoma viability, CellTiter-Glo ATP luminescence, 48 h | AID 686970 | Potency, µM (highest dose often 46.1 µM), without a hit: at the highest dose activity, negative = less viability, most hits filed as cytotoxic;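 further: NT is the 2HG producing partner of a matched IDH1 knockdown line; 0% = DMSO-treated cells and -100% = media-only wells without cells; nearly all actives have a fitted effect of over 55% in size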
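HT-1080-NT fibrosarcoma cells (2HG-overproducing), 750 cells/well in RPMI with 5% FBS, dosed after 2 h and incubated 48 h at 37C. CellTiter-Glo luminescence normalized to DMSO and no-cell wells; concentration-response curves fitted and classed.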
HT1080 IDH1KD tx: toxicity to HT-1080 IDH1 knockdown cells (counter line) | hit rate 2% among 360,000 | Potency, µM (top dose mostly 46.1 µM), for the others: top-dose activity, negative = toxicity, most hits filed as cytotoxic | HT-1080 IDH1 knockdown viability, ATP luminescence, 48 h;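 further: 0% = DMSO wells and -100% = cell-free medium wells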
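After a 2 h attachment period, IDH1KD HT-1080 cells took pin-transferred compound for 48 h at 37 °C; ATP-based luminescence after 10 min room-temperature reagent incubation reported viability.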
ATXN viability: viability counter-screen for ATXN expression inhibitors | S2 cells (HEK-293 line with an ATXN2-luciferase reporter) viability, CellTiter-Fluor protease fluorescence, 24 h | Potency, µM (doses to about 56.7 µM), usual class: cytotoxic | hit rate 0.49% among 400,000; further: nearly all actives have a fitted effect of over 40% in size
TGFb inhibitor: blocks TGF-b signaling; HepG2 CAGA-GFP TGF-b/SMAD3 reporter, GFP fluorescence, 18 h; TGF-beta stimulated, 500 pg/mL final; Potency, µM (top dose mostly 46.1 µM), without a hit: top-dose activity, negative = inhibition, hits mostly inhibitors; hit rate 1.2% among 410,000; AID 588855; further: on the % scale 0 is the no-effect control and ±100 the full control effect; nearly all actives have a fitted effect of over 65% in size
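GFP signal (ex488/em500-530) from TGF-beta-stimulated HEPG2 CAGA-GFP cells, 500 pg/mL final, 18 h at 37 degrees C in DMEM plus 1% FBS, normalized to unstimulated and DMSO-stimulated controls.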
HepG2 tox: kills HepG2 cells in TGF-b inhibitor counter-screen; HepG2 CAGA-GFP viability, ATP luminescence, 18 h; Potency, µM (series often up to 46.1 µM), for inactives: top-dose activity change, negative = cytotoxicity, hits mostly cytotoxic; hit rate 0.76% among 410,000; AID 588856
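HepG2 CAGA-GFP cells (1000/well, DMEM with 1% FBS) received compound, then TGF-beta at 500 pg/mL final, and were incubated 18 hours at 37 degrees C. Viability was read by CellTiter-Glo luminescence. Media-only wells were set as complete cell-killing and DMSO as no toxicity.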
ATXN2 expr inh: ATXN2 expression inhibition. AID 1745845. hit rate 0.72% among 360,000. Potency, µM (top dose mostly 57 µM), for the others: top-dose activity change, negative = inhibition, most hits filed as inhibitors. HEK-293 ATXN2-luciferase reporter, luminescence, 24 h; further: on the % scale 0 is the no-effect control and ±100 the full control effect; nearly all actives have a fitted effect of over 55% in size
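ATXN2-luciferase reporter cells (luciferase flanked by upstream and downstream ATXN2 gene portions) were treated 24 h at 37 °C with compounds at up to 57 uM. SteadyGlo luminescence gave expression; GF-AFC fluorescence gave viability.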
An asterisk follows results filed as active; i = inactive; ? = inconclusive; . = no result shown. The call rests on the fitted dose curve; in most records, active means well fitted curve in the direction sought with a large enough effect; inconclusive means small, poorly fitted or top-dose-only effect, or another doubt; inactive means no such curve, though single readings can be large; an effect the other way counts as inactive or inconclusive. Potency means the concentration at half of the fitted maximal effect.

SMILES	HT1080-NT tox	HT1080 IDH1KD tx	ATXN viability	TGFb inhibitor	HepG2 tox	ATXN2 expr inh
CCOC(=O)c1c(S(=O)(=O)N2CCCC(C(=O)NCc3ccccc3OC)C2)c(C)n(C)c1C (configuration not stated)	.	.	i	1%	3%	-11%
CC1(C)N=C(N)NC(Nc2ccccc2)=N1	8.2µM*	?	i	9%	-17%	-1%
O=c1c2ccccc2sn1-c1ccc(F)cc1	?	-18%	?	10µM*	-92%	-12%
Cc1ccc(Cl)cc1NC(=O)c1oc2c(c1C)-c1[nH]ncc1CC2	.	.	.	-18%	-39%	.
O=c1c2ccccc2sn1-c1cc(S(=O)(=O)N2CCOCC2)ccc1N1CCCC1	?	?	i	-27%	-9%	-12%
COc1ccc(CC2(CO)CCN(Cc3cc4ccccc4o3)CC2)cc1	?	-23%	i	-14%	-22%	-25%
CCn1ccc2cc(S(=O)(=O)N3CCC(C(=O)NCCOC)CC3)ccc21	.	.	i	-17%	-22%	7%
Cc1nn(-c2ccccc2)c(C)c1C(=O)OC(C)C(=O)NC1CCCCC1 (configuration not stated)	21µM*	-14%	i	7%	0%	-36%
O=C(NC1CC(=O)N(c2cccc(F)c2)C1)c1cc2ccccc2o1 (configuration not stated)	.	.	.	?	-22%	.
CC(=O)c1c(C)[nH]c(C(=O)OCc2nnc(-c3ccc([N+](=O)[O-])cc3)o2)c1C	23µM*	?	?	-11%	-21%	-28%
CCOC(=O)c1cnc2ccc(OCC)cc2c1NCCc1ccc(OC)c(OC)c1	.	.	.	13µM*	-48%	.
COc1cc(OC)cc(-c2nc3nc(C)c(CCC(=O)Nc4ccc(C)c(C)c4)c(C)n3n2)c1	.	.	i	-21%	-24%	3%
CC(=O)NC(C)c1cc(Cl)c2ccccc2c1O (configuration not stated)	.	.	i	?	-1%	-6%
CCOC(=O)CCN(c1ccccc1)S(=O)(=O)c1cc(-c2cc(C)no2)ccc1C	.	.	.	0%	10%	.
CCNC(=O)c1c(NC(=O)c2nc(SC)ncc2Cl)sc2c1CCCC2	.	.	.	-5%	-6%	.
CC1CCC/C=C/C(=O)c2c(O)cc(O)cc2CC(=O)O1 (configuration not stated)	18µM*	21µM*	11µM*	7.1µM*	-68%	10µM*
OCCN1CCN(c2nc(-c3ccccc3)nc3c2oc2ccccc23)CC1	23µM*	?	i	-11%	-42%	?
CN(C)CCn1c2ccccc2c2nc3ccc([N+](=O)[O-])cc3cc21	-12%	?	i	?	-6%	3.2µM*
O=C(c1ccc2c3n(nc2c1)-c1ccccc1CO3)N1CCCCC1	16µM*	23µM*	i	-11%	7.1µM*	-7%
CCCNC(=O)[C@H]1O[C@H]1C(=O)N[C@H](C(=O)N1CCC[C@@H]1C(=O)OC)C(C)CC (some centres not stated)	.	.	.	.	.	22µM*
COc1ccccc1-c1ccc(C(=O)N2CCC(N3CCc4ccccc4C3)CC2)c(N(C)CC2COCCO2)n1 (configuration not stated)	.	.	i	.	.	.
CC(C)(C)OC(=O)N/N=C/c1cccn1-c1ccc([N+](=O)[O-])cc1	-26%	7%	i	-1%	5%	0%
COC(=O)C1=CN(Cc2cccs2)C=C(C(=O)OC)C1c1cccc(Cl)c1	-8%	-23%	?	?	10µM*	-18%
O=C(C[n+]1c(Cl)cc(Cl)c2ccccc21)c1ccccc1	.	.	.	-19%	-21%	.
CC(=O)C1=C(c2ccc(Cl)c(Cl)c2)N(C(C)=O)n2c(C)nnc2S1	.	.	?	?	7.9µM*	28µM*
